Results as given in PubChem BioAssay (NCATS).
Where “and” joins values, the source holds several entries; their conditions need not be identical. Equal values may be shown once. Inconclusive results are not listed. More than one record can exist for a structure, and the calls need not agree. Calls of active or inactive are those of the source. Unless noted, calls come from the whole dose curve; as a rule, active = well fitted curve in the direction sought with a large enough effect; inconclusive = small, poorly fitted or top-dose-only effect, or another doubt; inactive = no such curve, though single readings can be large; an effect the other way counts as inactive or inconclusive.

Columns and labels:
[1] = AP1 Signaling Pathway (AID 357; active = well fitted curve in either direction with a large enough effect, not every such curve was filed as active; note: % is set by controls: 0 for no effect and ±100 for the full control effect)
Method in brief: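 ME-180 cells with beta-lactamase reporter under AP-1 response element, stimulated with EC50 EGF; compounds tested in titration series, 5 h at 37 °C. CCF4 substrate added 2.5 h at room temperature; 460/530 nm emission ratio gave %activity and AC50.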

[2] = molecular target: Cytochrome P450 1A2 (Homo sapiens) (UniProt P05177); experiment: p450-cyp1a2 (AID 410; calls by dose curve; note: potency is the fitted concentration of half-maximal effect;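 for activity change, negative = inhibition: -100% = full effect of reference inhibitor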)
Chain of Cytochrome P450 1A2 (Homo sapiens) (P05177 whole entry, looked up): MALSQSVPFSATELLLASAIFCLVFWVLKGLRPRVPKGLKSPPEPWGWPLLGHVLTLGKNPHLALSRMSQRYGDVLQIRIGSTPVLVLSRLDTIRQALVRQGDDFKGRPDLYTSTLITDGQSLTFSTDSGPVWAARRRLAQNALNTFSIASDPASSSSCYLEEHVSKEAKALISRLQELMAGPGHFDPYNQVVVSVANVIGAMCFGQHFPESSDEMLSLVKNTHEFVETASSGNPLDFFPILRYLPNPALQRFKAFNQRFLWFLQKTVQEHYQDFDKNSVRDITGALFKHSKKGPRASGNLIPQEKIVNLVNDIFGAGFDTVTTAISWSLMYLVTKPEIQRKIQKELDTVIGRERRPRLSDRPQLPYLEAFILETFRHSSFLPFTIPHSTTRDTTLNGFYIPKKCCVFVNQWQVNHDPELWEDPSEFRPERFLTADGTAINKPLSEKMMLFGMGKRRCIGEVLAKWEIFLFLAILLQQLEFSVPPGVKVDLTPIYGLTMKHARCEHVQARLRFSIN
Method in brief: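 Read-out is luminescence from luciferin produced by CYP1A2 demethylation of Luciferin-ME (100uM, at Km). Detection reagent stopped the 60 min NADPH-dependent reaction; signals were normalized to 57 uM furafylline.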

[3] = Stat Signaling Pathway (AID 446; active = well fitted curve in either direction with a large enough effect, not every such curve was filed as active;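 note: ME-180 cervical cancer cells given 40 pM IL-6 alongside compound; SIE-controlled beta-lactamase reporter measured as 460/530 nm FRET emission ratio; % is set by controls: 0 for no effect and ±100 for the full control effect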)
Method in brief: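 Emission at 460 and 530 nm (excitation 405 nm) reports SIE-controlled beta-lactamase in ME-180 cells. Cells received compound with 40 pM IL-6 for 5 hrs at 37 C; data scaled between 300 pM IL-6 and 125 nM JAK-inhibitor controls.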

[4] = molecular target: Glucocorticoid receptor (Homo sapiens) (UniProt P04150); experiment: GR-EFC Redistribution (AID 451; calls by dose curve; note: potency is the fitted concentration of half-maximal effect); settings: CHO-K1 GR-EFC translocation, beta-gal luminescence, 2 h
Chain of Glucocorticoid receptor (Homo sapiens) (P04150 whole entry, looked up, the tested form may be a part): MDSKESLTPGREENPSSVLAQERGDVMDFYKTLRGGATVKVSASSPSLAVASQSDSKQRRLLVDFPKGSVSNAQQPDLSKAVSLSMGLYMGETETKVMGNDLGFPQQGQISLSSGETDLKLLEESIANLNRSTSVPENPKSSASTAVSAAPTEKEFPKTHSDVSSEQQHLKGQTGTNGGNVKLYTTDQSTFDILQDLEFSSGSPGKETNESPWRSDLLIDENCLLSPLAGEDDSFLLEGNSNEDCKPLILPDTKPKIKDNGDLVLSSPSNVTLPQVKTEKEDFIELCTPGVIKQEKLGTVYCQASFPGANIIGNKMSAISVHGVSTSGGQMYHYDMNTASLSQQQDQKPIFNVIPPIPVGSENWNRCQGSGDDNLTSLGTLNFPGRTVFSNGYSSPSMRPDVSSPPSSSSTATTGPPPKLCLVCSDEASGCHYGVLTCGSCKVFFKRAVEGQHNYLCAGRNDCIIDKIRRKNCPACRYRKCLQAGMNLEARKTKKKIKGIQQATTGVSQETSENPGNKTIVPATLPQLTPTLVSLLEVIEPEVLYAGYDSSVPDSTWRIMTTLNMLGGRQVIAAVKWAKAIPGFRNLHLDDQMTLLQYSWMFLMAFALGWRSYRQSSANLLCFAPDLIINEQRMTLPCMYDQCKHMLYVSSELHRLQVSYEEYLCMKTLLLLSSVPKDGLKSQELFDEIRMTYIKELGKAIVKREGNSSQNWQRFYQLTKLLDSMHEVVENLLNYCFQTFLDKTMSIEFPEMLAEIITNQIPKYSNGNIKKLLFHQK
Method in brief: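 Translocation of GR-ED fusion to nuclear EA restores b-gal, read by luminescence after 1 h room-temperature detection. Engineered CHO-K1 biosensor cells, 1,000/well, exposed 2 h at 37 C to titrations up to 46 uM final.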

[5] = molecular target: Mitogen-activated protein kinase 10 (Mus musculus) (UniProt Q61831); experiment: JNK3 AlphaScreen Assay (AID 530; active = well fitted curve in either direction with a large enough effect, not every such curve was filed as active;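 note: kinase came from lysate of stimulated human HepG2 cells; signal reports phosphorylation of biotinylated GST-cJun 1-79 at Ser73 with 10 µM ATP; % is set by controls: 0 for no effect and ±100 for the full control effect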)
Method in brief: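 Kinase buffer: 20 mM Tris-HCl pH 7.6, 10 mM MgCl2, 1 mM DTT, 0.1 mM Na3VO4, 0.01% Tween-20; ATP 10 uM. Substrate biotin-GST-cJun(1-79), enzyme from activated HepG2 lysates. Detection by Ser73 phospho-antibody AlphaScreen.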

[6] = molecular target: Guanine nucleotide-binding protein G(i) subunit alpha-1 (Homo sapiens) (UniProt P63096); experiment: qHTS Assay for Inhibitors of RGS12 GoLoco Motif Activity (Green Fluorophore) (AID 879);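 note: 0% = labeled peptide with Gαi1 and full inhibition = labeled peptide alone without protein; negative values mean loss of peptide binding seen as reduced polarization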
Chain of Guanine nucleotide-binding protein G(i) subunit alpha-1 (Homo sapiens) (P63096 whole entry, looked up): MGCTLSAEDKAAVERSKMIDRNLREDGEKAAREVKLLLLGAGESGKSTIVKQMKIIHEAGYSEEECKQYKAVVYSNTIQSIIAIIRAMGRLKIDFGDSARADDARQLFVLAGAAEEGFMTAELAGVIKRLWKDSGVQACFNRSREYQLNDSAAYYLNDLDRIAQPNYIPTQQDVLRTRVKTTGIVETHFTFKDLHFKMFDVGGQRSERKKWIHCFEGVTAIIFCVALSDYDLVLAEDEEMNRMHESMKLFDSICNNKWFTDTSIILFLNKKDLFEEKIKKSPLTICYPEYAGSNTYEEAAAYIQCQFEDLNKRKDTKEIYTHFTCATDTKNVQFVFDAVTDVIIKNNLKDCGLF
Method in brief: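 A drop in FITC polarization marked displacement of the FITC-tagged RGS12 GoLoco peptide (10 nM) from Gαi1 (50 nM). Compounds were incubated 10 min at room temperature in Tris pH 7.5 buffer containing 150 mM NaCl, 0.1 mM GDP and 0.05% NP40; unlabeled peptide titration served as control.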

[7] = molecular target: Muscarinic acetylcholine receptor M1 (Rattus norvegicus) (UniProt P08482); experiment: qHTS Assay for Antagonists of Acetylcholine Muscarinic M1 Receptor: Measurement of IP-One Response (AID 944); note: nearly all actives have a fitted effect of over 75% in size
Method in brief: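 Antagonism was measured as loss of carbachol-driven (EC80) IP1 accumulation in CHO cells carrying rat M1, using a homogeneous IP-One TR-FRET kit read at 620 and 665 nm.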

[8] = molecular target: Pyruvate kinase (Leishmania mexicana) (UniProt Q27686); experiment: qHTS Validation Assay for Inhibitors of Leishmania Mexicana Pyruvate Kinase (AID 945);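 note: 0% = DMSO only neutral control wells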
Chain of Pyruvate kinase (Leishmania mexicana) (Q27686 2-499 E452W): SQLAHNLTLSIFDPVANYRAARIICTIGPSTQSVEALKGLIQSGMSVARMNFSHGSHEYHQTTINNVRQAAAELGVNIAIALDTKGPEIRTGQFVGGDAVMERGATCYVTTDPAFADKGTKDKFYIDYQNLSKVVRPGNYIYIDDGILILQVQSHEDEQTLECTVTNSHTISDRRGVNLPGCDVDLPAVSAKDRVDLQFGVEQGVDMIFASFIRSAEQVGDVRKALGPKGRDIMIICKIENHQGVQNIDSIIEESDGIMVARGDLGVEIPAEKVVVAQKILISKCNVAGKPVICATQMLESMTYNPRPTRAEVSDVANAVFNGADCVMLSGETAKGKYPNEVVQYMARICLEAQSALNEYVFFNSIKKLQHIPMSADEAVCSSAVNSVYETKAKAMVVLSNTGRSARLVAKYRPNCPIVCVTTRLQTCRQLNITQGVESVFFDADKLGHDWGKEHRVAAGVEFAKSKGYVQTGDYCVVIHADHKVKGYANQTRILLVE
Method in brief: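 qHTS eight-point titrations against 0.2 nM LmPYK (E451W) in imidazole buffer pH 7.2 with 0.5 mM PEP, 0.1 mM ADP; 1 h, room temperature. Readout: PKLight luminescence, normalized to neutral DMSO wells.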

[9] = molecular target: Pyruvate kinase PKM (Homo sapiens) (UniProt P14618); experiment: qHTS Assay for Activators of Human Muscle Pyruvate Kinase (AID 954; active = well fitted curve in the direction sought with a large enough effect, not every such curve was filed as active;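 note: 0% = uninhibited enzyme and -100% = no enzyme or full thiadiazolimine inhibition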)
Chain of Pyruvate kinase PKM (Homo sapiens) (P14618 whole entry, looked up): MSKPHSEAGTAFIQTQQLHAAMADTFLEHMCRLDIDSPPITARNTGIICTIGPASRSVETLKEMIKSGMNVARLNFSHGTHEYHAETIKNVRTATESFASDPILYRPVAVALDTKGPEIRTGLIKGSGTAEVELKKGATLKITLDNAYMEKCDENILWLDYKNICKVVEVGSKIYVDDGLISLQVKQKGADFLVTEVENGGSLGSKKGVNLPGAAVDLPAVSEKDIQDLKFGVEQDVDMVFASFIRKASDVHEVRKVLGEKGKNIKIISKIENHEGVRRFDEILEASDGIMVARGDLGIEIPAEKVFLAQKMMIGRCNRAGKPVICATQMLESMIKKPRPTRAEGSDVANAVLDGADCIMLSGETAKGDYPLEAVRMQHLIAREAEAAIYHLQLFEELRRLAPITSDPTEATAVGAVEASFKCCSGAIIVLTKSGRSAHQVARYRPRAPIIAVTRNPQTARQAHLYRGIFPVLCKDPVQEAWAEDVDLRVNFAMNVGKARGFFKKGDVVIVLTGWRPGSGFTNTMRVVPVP
Method in brief: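 PKM2, human, >95% pure, 0.1 nM; PEP 0.5 mM (Km), ADP 0.1 mM; 50 mM imidazole pH 7.2, 50 mM KCl, 0.01% Tween 20, 0.05% BSA; 1 h RT; luciferase luminescence readout.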

[10] = molecular target: Alpha-galactosidase (Coffea arabica) (UniProt Q42656); experiment: Counterscreen for Glucocerebrosidase Inhibitors: qHTS Assay for Coffee Bean alpha-Galactosidase at pH 4.5 (AID 957);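 note: plate controls were enzyme alone for no effect and no enzyme for full effect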
Chain of Alpha-galactosidase (Coffea arabica) (Q42656 whole entry, looked up): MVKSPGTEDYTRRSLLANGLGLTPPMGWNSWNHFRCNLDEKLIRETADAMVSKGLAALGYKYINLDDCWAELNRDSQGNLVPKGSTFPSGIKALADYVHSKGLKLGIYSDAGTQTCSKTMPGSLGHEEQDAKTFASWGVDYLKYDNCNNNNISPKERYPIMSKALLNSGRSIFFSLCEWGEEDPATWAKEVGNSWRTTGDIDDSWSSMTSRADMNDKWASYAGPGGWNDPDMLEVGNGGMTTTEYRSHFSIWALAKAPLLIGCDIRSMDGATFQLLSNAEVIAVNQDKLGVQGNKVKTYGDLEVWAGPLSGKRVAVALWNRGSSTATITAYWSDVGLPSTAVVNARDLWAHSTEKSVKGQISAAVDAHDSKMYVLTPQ
Method in brief: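 Quantitative HTS of compounds (0.7 nM to 77 uM) against coffee bean alpha-galactosidase at pH 4.5, measuring 4-methylumbelliferone fluorescence released from 80 uM substrate.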

[11] = molecular target: alpha-glucosidase (Oryza sativa, rice) (UniProt Q653V4); experiment: Counterscreen for Glucocerebrosidase Inhibitors: qHTS Assay for Rice alpha-Glucosidase at pH 5.0 (AID 997);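 note: 0% = full activity with enzyme and -100% = basal without enzyme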
Method in brief: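 Endpoint fluorogenic assay at pH 5.0: compounds (0.7 nM to 77 uM) titrated against 4 nM rice enzyme and 400 uM 4-MU-alpha-glucoside for 20 min at room temperature; NaOH/glycine stop, read ex 365/em 440 nm, Hill-fitted AC50.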

[12] = molecular target: Alpha-galactosidase (Coffea arabica) (UniProt Q42656); experiment: Counterscreen for Glucocerebrosidase Inhibitors: qHTS Assay for Coffee Bean alpha-Galactosidase at pH 5.9 (AID 998);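 note: plate controls were uninhibited enzyme for no effect and no-enzyme basal signal for full effect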
Method in brief: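 Fluorogenic 4-MU substrate hydrolysis, 80 uM substrate and 2 nM coffee bean alpha-galactosidase, pH 5.9 citrate buffer, 20 min at room temperature, then NaOH/glycine stop. Titration 0.7 nM–77 uM, normalized to no-enzyme and enzyme controls, AC50 via Hill equation.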

[13] = molecular target: DNA dC->dU-editing enzyme APOBEC-3G (Homo sapiens) (UniProt Q9HC16); experiment: qHTS for inhibitors of Vif-A3G interactions: Validation (AID 588379); note: 0% is about no effect
Chain of DNA dC->dU-editing enzyme APOBEC-3G (Homo sapiens) (Q9HC16 whole entry, looked up): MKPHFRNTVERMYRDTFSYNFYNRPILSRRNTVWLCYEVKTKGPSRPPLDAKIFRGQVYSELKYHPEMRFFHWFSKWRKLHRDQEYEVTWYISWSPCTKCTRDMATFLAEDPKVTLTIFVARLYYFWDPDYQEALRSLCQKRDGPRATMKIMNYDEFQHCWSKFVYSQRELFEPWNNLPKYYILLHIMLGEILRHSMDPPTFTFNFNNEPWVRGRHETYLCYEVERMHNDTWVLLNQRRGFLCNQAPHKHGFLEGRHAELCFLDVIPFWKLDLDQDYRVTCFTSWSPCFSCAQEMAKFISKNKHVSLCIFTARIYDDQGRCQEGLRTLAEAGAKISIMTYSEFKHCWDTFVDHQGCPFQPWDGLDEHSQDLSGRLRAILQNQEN
Method in brief: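 Yellow fluorescence (Ex 488, Em 500-530) of Vif-coexpressing HeLa A3G-eYFP cells, scanned by Acumen cytometer, reports blocked A3G degradation. Cells plated at 700/well overnight at 37 deg C before compound addition, then a further overnight compound incubation at 37 deg C.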

[14] = system: Zika virus NS2B-NS3 protease; experiment: Primary screen GU AMC qHTS for Zika virus inhibitors (AID 1347154); note: nearly all actives have a fitted effect of over 70% in size; note: potency is the fitted concentration of half-maximal effect;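 for activity change, negative = inhibition: 0% = no-inhibitor control and -100% = no-enzyme control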
Method in brief: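 Fluorogenic AMC-substrate cleavage by noncovalent NS2B-NS3 protease complex (25 nM, pH 8.0 Tris buffer with Tween 20) followed for 15 minutes at room temperature (~20% conversion). Percent inhibition from ex340/em450 signal change, fitted by 4-parameter Hill equation.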

[15] = Counterscreen qHTS for small molecule stabilizers of the endoplasmic reticulum resident proteome: GLuc-NoTag assay (AID 1508627); note: potency is the fitted concentration of half-maximal effect;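 for activity change, negative = inhibition: SH-SY5Y cells given compound then 100 nM thapsigargin to empty ER calcium; 0% = thapsigargin alone and -100% = DMSO vehicle control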
Method in brief: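 Counterscreen line: SH-SY5Y-GLuc-NoTag cells, treated with compound 19 hr before a 4 hr, 100 nM thapsigargin calcium depletion. Secreted Gaussia luciferase in the medium was measured by luminescence after coelenterazine was added (0.07x final), with cells unlysed.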

[16] = molecular target: Glucocorticoid receptor (Homo sapiens) (UniProt P04150); experiment: GR-GFP Redistribution (AID 450;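 active = compounds whose dose series gives a full or clear partial fitted curve of increased nuclear translocation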; note: potency is the fitted concentration of half-maximal effect); settings: U2OS GR-GFP nuclear translocation, laser cytometry, 2 h
[17] = Primary qHTS for small molecule stabilizers of the endoplasmic reticulum resident proteome: Secreted ER Calcium Modulated Protein (SERCaMP) assay (AID 1508630); note: % is set by controls: 0 for no effect and ±100 for the full control effect
Method in brief: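 The SH-SY5Y reporter protocol was run at 3 concentrations up to 38.3 uM (primary) or 11 concentrations (follow-up): 16 h compound, 100 nM thapsigargin for 4 h, then extracellular luciferase luminescence.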

[18] = qHTS Assay for Lipid Storage Modulators (AID 1519; calls by dose curve); settings: Drosophila S3 cells, BODIPY lipid droplet/cell ratio, laser cytometry, cells loaded with oleic acid
Method in brief: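 Cells seeded at 5,000 per well were treated with compounds over a concentration series and loaded with oleic acid (400 uM, as added). Lipid droplet fluorescence (488 nm excitation, 500-530 nm channel) was read by laser-scanning cytometry and normalized to 20 uM Triacsin C.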

[19] = molecular target: Ubiquitin carboxyl-terminal hydrolase 1 (Homo sapiens) (UniProt O94782); experiment: Inhibitors of USP1/UAF1: Pilot qHTS (AID 504865); note: nearly all actives have a fitted effect of over 35% in size; note: potency is the fitted concentration of half-maximal effect
Chain of Ubiquitin carboxyl-terminal hydrolase 1 (Homo sapiens) (O94782 whole entry, looked up): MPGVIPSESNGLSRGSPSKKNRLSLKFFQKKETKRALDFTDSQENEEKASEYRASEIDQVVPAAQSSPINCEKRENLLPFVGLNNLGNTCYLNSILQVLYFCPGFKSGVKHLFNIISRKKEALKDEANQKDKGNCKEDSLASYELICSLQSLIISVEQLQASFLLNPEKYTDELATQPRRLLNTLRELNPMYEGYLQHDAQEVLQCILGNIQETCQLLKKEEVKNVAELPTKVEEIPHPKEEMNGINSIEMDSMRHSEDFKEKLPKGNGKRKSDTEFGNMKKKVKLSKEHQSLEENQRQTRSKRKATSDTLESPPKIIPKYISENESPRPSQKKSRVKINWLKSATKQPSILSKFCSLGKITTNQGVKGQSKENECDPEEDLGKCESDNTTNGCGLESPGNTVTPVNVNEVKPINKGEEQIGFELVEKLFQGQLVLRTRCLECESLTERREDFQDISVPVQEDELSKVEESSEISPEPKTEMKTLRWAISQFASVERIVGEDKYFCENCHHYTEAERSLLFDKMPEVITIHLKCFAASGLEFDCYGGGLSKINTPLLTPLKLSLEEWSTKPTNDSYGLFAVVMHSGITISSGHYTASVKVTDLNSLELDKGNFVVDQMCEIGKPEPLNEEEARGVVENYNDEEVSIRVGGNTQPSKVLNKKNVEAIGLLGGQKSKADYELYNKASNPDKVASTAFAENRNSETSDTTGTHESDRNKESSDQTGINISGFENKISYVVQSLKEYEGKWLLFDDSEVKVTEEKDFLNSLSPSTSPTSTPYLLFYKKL
Method in brief: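 In 50mM HEPES pH 7.8 containing 0.5mM EDTA, 1mM TCEP, 0.1 mg/ml BSA and 0.01% Tween-20, 1nM USP1/UAF1 is exposed to compound for 15 min, then Ub-Rho (150nM final) is added and fluorescence is read over time.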

[20] = molecular target: 3',5'-cyclic-AMP phosphodiesterase 4B (Homo sapiens) (UniProt Q07343); experiment: qHTS Assay for Inhibitors of PDE-IV (AID 607; active = well fitted activation curve with a large enough effect in the main read-out, with a control signal flat, not every such curve was filed as active; note: % of control where 0% means no effect)
Chain of 3',5'-cyclic-AMP phosphodiesterase 4B (Homo sapiens) (Q07343 whole entry, looked up): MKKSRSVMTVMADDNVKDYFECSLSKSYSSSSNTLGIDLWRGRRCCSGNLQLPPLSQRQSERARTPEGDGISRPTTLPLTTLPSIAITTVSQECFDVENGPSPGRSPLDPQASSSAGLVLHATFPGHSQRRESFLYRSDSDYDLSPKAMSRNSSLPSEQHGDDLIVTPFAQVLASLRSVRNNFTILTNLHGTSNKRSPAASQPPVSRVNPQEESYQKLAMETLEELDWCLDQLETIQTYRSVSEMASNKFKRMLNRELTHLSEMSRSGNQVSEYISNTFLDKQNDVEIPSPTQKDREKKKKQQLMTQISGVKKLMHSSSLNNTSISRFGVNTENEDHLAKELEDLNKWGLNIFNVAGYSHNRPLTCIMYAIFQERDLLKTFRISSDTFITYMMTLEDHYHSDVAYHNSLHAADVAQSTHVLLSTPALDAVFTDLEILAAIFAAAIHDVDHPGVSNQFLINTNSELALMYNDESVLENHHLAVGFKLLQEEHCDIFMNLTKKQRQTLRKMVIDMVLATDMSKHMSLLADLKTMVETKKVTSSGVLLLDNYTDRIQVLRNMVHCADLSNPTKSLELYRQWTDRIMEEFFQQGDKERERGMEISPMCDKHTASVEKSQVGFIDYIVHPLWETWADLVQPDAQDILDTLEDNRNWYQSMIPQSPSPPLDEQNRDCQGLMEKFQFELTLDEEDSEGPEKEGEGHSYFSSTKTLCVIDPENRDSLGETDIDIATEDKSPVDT
Method in brief: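 The readout is membrane depolarisation from a cAMP-sensing CNG channel, detected with a potential dye at ex 535/em 590. Cells were HEK293-derived (endogenous PDE-IV) at 1000 cells/well, titrated up to 22.9 uM final.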

[21] = measured here: cell count channel max response
[22] = measured here: lipid channel max response

Oc1ccc2c3c1O[C@H]1c4[nH]c5ccccc5c4C[C@]4(O)[C@H](C2)N(CC2CC2)CC[C@@]314
inactive: outcome [1] | outcome [3] | Potency [4] > 46 µM | outcome [5] | outcome [6] | Potency [7] | outcome [8] | outcome [9] | outcome [10] | outcome [11] | outcome [12] | Potency [13] | Potency [14] | Potency [15]
inactive and 39.8 µM (active): Potency [2]

COc1ccc(CCN)cc1O
inactive: outcome [1] | Potency [16] > 46 µM | Potency [4] > 46 µM | outcome [6] | Potency [7] | outcome [8] | outcome [9] | outcome [10] | outcome [11] | outcome [12] | Potency [14] | Potency [17]

O[C@@H]1[C@H](O)[C@H]2[C@@H](O)CCN2C[C@@H]1O
inactive: Potency [16] > 46 µM | Potency [4] > 46 µM | outcome [5] | activity change, negative = inhibition ([18]; at 57.5 µM (top of the series)) -2.53% | Potency [19] | Potency [13] | Potency [14] | Potency [15] | Potency [17]
7.43%: max response [18, 21]
6.33%: max response [18, 22]

CC(C)C[C@H](NC(=O)[C@H](Cc1ccccc1)NC(=O)CNC(=O)[C@H](C)NC(=O)[C@@H](N)Cc1ccc(O)cc1)C(=O)O
inactive: activity change, negative = inhibition [14] 14.3% [at 6.83 µM] | activity change, negative = inhibition [15] 12% [at 9.46 µM]

COc1ccc2c3c([nH]c2c1)C(C)=NCC3
0.146%: max response [18, 21]
inactive: outcome [1] | Potency [16] > 20.6 µM and > 46 µM | Potency [4] > 20.6 µM and > 46 µM | outcome [5] | Potency [20] | activity change, negative = inhibition ([18]; at 25.7 µM (top of the series)) 1.66% | Potency [19] | Potency [13] | Potency [17]
active: Potency [2] 794 nM and 251 nM | Potency [14] 21.2 µM
2.64%: max response [18, 22]

CN1C(=O)COc2c(C(=O)N[C@@H]3CN4CCC3CC4)cc(Cl)cc21
5.55%: max response [18, 21]
11.3%: max response [18, 22]
inactive: outcome [5] | activity change, negative = inhibition ([18]; at 57.5 µM (top of the series)) 3.71% | Potency [19] | Potency [13] | Potency [14] | Potency [15]

CN1CC[C@@H]2CN3CCc4cccc(c43)[C@H]2C1
inactive: Potency [4] > 46 µM | outcome [5] | Potency [19] | Potency [13] | Potency [14] | Potency [15]

C[C@H](N)Cc1c[nH]c2ccc(OCc3cccs3)cc12
inactive: outcome [1] | outcome [3] | Potency [16] > 46 µM | Potency [4] > 46 µM | outcome [5] | outcome [6] | Potency [7] | outcome [8] | outcome [9] | outcome [11] | outcome [12] | Potency [13] | Potency [14] | Potency [15]
active: Potency [2] 1.58 µM and 126 nM

c1ccc2sc(C3(N4CCCC4)CCCCC3)cc2c1
inactive: Potency [14] | Potency [15]

COc1ccc2c(c1)[nH]c1c(C)nccc12
inactive: outcome [3] | Potency [16] > 20.6 µM | Potency [4] > 20.6 µM | outcome [5] | Potency [20] | activity change, negative = inhibition ([18]; at 25.7 µM (top of the series)) -4.61% | activity change, negative = inhibition ([18]; at 57.5 µM (top of the series)) 2.5% | Potency [19] | Potency [13] | Potency [17]
active: Potency [14] 3.36 µM
-9.39% and 13.6%: max response [18, 22]
-2.86% and 7%: max response [18, 21]

Fc1ccc(C(OCCN2CCN(C/C=C/c3ccccc3)CC2)c2ccc(F)cc2)cc1
active: Potency [15] 44.7 µM
inactive: Potency [14]

CC[C@H](Oc1ccc(Cl)cc1)C(=O)OC1C[C@H]2CC[C@@H](C1)N2C (some centres undefined)
28.8%: max response [18, 22]
16.1%: max response [18, 21]
inactive: Potency [4] > 46 µM | outcome [5] | activity change, negative = inhibition ([18]; at 57.5 µM (top of the series)) -0.561% | Potency [19] | Potency [13] | Potency [14] | Potency [15]

CN1CC[C@@]2(c3cccc(O)c3)Cc3nc4ccccc4cc3C[C@H]2C1
inactive: Potency [16] > 46 µM | Potency [4] > 46 µM | outcome [5] | Potency [19] | Potency [13] | Potency [14] | Potency [15]

Cl.Cl.Cl.Cl.Cl.Cl.N.N.N.N.NNNNN.NNNNN.O.O.[Ru].[Ru].[Ru]
active: Potency [19] 50.1 µM | Potency [15] 12.6 µM
-31.1%: max response [18, 22]
-27.5%: max response [18, 21]
inactive: Potency [16] > 46 µM | Potency [4] > 46 µM | outcome [5] | Potency [20] | activity change, negative = inhibition ([18]; at 57.5 µM (top of the series)) -5.89% | Potency [13] | Potency [14]

C[N+]1(C)CCc2cc3c(cc2C1C1OC(=O)c2c1ccc1c2OCO1)OCO3 (centres undefined)
inactive: Potency [14]

CC(C(=O)OC1CC2CCC(C1)N2C)c1ccc(Br)cc1 (centres undefined)
inactive: Potency [14]

N[C@@H](Cn1cc(I)c(=O)[nH]c1=O)C(=O)O
inactive: Potency [16] > 46 µM | Potency [4] > 46 µM | outcome [6] | Potency [7] | outcome [8] | outcome [9] | outcome [10] | outcome [11] | outcome [12] | activity change, negative = inhibition ([18]; at 57.5 µM (top of the series)) 1.49% and 0.139% | Potency [19] | Potency [13] | Potency [14] | Potency [17]
4.16% and -23.5%: max response [18, 22]
1.2% and -23.8%: max response [18, 21]
